Tau fil binding = binds recombinant human tau filaments; recombinant tau filaments, thioflavin S fluorescence, 15 h; filaments grown with octadecylsulfate alongside compound; AID 596; 71,000 compounds, 2% hits; Potency, µM (series often up to 57.1 µM);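 further: actives lower thioflavin S fluorescence by blocking filaments or displacing dye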
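His-tagged recombinant human tau (exons 2, 3, 10; 1 uM final) fibrillized with 30 uM sodium octadecylsulfate, 15 h at 37 C, in pH 7.4 HEPES buffer with 10 uM thioflavine S and 5 mM DTT. Reduced ThS fluorescence (450/510 nm) marks activity.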
ALOX15 inhib = 15-hLO (ALOX15) enzyme inhibition; P16050; purified 15hLO-1, xylenol orange hydroperoxide absorbance; Potency, µM (doses to about 57.1 µM), hits mostly inhibitors; 74,000 compounds, 1.4% hits; further: nearly all actives have a fitted effect of over 55% in size
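Inhibition is scored from a chromogenic endpoint. After 15 min enzyme-compound contact, arachidonic acid (50 uM final) reacts 6 min with 40 nM 15hLO-1 at room temperature, then Fe-XO reagent is added for 30 min and absorbance ratio recorded.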
HEK293 cAMP ctrl = raises cAMP in parental HEK293 cells, TSHR agonist counter-screen | parental HEK293 CNG cAMP sensor, membrane potential fluorescence | Potency, µM (series often up to 57.1 µM), hits mostly activators | 73,000 compounds, 2.5% hits | AID 938; further: nearly all actives have a fitted effect of over 55% in size
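Parental HEK 293 cells stably expressing a modified CNG channel (no TSHR) report cAMP rise as membrane depolarization. Membrane potential dye with 100 uM RO 20-1724 was loaded for 60 min at room temperature, then compound added for 30 min; fluorescence read at 590 nm.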
TSHR agonist = agonists of human thyroid stimulating hormone receptor. P16473. HEK293-CNG-TSHR cells (CNG channel as cAMP sensor), membrane potential dye, cAMP. Potency, µM (highest dose often 57.1 µM), hits mostly activators. 73,000 compounds, 0.48% hits. AID 926; active means well fitted activation curve with a large enough effect in the main read-out, with a control signal flat, not every such curve was filed as active; inconclusive means small, poorly fitted or top-dose-only effect, or a change in a side signal; inactive means no such curve, though single readings can be large or run the other way; reference of the percent scale not stated here;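 further: the control signal comes from parental cells without the receptor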
Target sequence (P16473 whole entry, looked up): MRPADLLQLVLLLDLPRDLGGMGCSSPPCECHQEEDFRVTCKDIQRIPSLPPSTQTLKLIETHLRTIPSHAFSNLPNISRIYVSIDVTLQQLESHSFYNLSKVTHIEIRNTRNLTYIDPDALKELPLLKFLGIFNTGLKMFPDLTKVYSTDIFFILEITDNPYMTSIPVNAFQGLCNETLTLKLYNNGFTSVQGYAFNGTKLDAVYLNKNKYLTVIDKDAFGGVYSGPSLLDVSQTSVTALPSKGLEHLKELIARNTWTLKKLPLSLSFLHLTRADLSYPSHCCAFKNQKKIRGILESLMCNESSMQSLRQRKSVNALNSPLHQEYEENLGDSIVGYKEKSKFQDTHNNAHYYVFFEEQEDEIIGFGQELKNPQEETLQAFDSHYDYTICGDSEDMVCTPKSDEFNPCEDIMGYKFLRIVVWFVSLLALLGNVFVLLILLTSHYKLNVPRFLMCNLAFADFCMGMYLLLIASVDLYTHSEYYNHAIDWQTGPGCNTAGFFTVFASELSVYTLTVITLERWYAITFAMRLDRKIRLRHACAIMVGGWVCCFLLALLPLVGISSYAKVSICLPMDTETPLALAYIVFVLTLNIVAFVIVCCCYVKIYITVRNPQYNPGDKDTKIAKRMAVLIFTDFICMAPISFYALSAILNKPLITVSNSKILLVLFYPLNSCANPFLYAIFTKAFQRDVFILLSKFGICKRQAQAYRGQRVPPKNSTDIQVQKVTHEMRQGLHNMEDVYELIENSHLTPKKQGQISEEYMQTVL
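HEK 293 cells stably expressing TSHR and a modified CNG channel, with CNG-only parental cells as counterscreen, were preloaded 60 min at room temperature with membrane potential dye containing 100 uM RO 20-1724. Compound exposure was 30 min, and depolarization was read as fluorescence at 590 nm.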
FLuc inh = inhibitors of firefly luciferase | AID 411 | 72,000 compounds, 2.2% hits | purified firefly luciferase, luminescence, 8 min | Potency, µM (titrated, usually from 57.1 µM), most hits filed as inhibitors; further: nearly all actives have a fitted effect of over 40% in size
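Luminescence read-out after 8 min at room temperature; enzyme reaction used luciferin plus 10 uM ATP (linear range) in imidazole buffer pH 7.2 with KCl, MgCl2, Tween 20 and BSA. Each sample was run as a titration.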
PK Bst = alters activity of Bacillus stearothermophilus pyruvate kinase. purified pyruvate kinase, luminescence ATP production; ribose 5-phosphate activator present at AC10. Potency, µM. 51,000 compounds, 1.2% hits. AID 361; in the data active means potency below about 11 µM; inconclusive means mostly about 12 µM to 25 µM;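 the screen sought inhibitors and activators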
Hits are given with their value; 0 = inactive; ? = inconclusive; - = no result shown; [ ] = another dose, or the depositor's remark. Shown are actives, neighbours in structure and some others; about 7.8% of the full set was active somewhere. Unless noted, the call rests on the fitted dose curve; in most records, active means well fitted curve in the direction sought with a large enough effect; inconclusive means small, poorly fitted or top-dose-only effect, or another doubt; inactive means no such curve, though single readings can be large; an effect the other way counts as inactive or inconclusive.

SMILES	Tau fil binding	ALOX15 inhib	HEK293 cAMP ctrl	TSHR agonist	FLuc inh	PK Bst
CN1CCN(C(=O)c2ccc(Cl)c(S(=O)(=O)N3CCCCC3)c2)CC1	0	0	0	0	0	-
O=C1/C(=C/c2ccccc2)Oc2ccccc21	-	0[11.4 µM]	0[11.4 µM]	0[11.4 µM]	-	-
Cc1ccc(S(=O)(=O)O[C@H]2C[C@@H](C(C)(C)C)CC[C@@H]2c2ccccc2)cc1	0[11.4 µM]	0[11.4 µM]	0[11.4 µM]	0[11.4 µM]	0[11.4 µM]	-
CC(=O)c1c(OC(=O)c2ccco2)c2ccccc2n1C	0	25.1µM	?	?	0	-
CCCCNc1nc(C)nc2c1nc(-c1ccccc1)n2CCN1CCCCC1	0	13µM	13µM	?	-	-
O=C1CCc2cc(OCCCCc3nnnn3C3CCCCC3)ccc2N1	?	0	?	25µM	0	0
O=C(NC1CCCC1)c1sc(=S)n2c1[nH]c(=O)c1ccccc12	0	?	?	?	0	-
COC(=O)c1ccc2c(c1)NC(=O)C1CCCN21 (stereo not drawn)	0	7.94µM	0	0	0	-
CCC(=O)Nc1ccc(C(=O)Nc2ccc3c(c2)OCO3)cc1	0	0	0	0	0	0
NC(=O)c1sc2nc3c(c(-c4cccs4)c2c1N)CCCC3	0	0	0	0	0	0
CCOc1ccc(-c2nnc(-c3snc(-c4ccc(F)cc4)c3N=CN(C)C)o2)cc1	0	0	16µM	?	0	0
Cc1cc(C(=O)OCC(=O)N2CCN(c3ccccc3)CC2)c2ccccc2n1	12.6µM	0	0	0	0	0
Cc1cc(C)nc(N2CCCC(C(=O)NCCc3ccccc3F)C2)n1 (stereo not drawn)	0	0	0	0	0	3.2
C=CCSC1=N/C(=C\C=C\c2ccco2)C(=O)S1	10µM	20µM	0	0	0	-
C/C(=N\O)c1ccc(N2C(=O)C3CC=C(Cl)CC3C2=O)cc1 (stereo not drawn)	3.2µM	0[11.4 µM]	0[11.4 µM]	-	0	-
COc1cccc(-c2nccc(N(C)Cc3ccco3)n2)c1	0	?	0	0	0[2.29 µM]	-
CN(C)c1ncc2nc(CCc3ccccc3)c(=O)n(Cc3cccs3)c2n1	0	?	?	?	0[11.4 µM]	-
COc1cccc(Cn2c(=O)c(-c3cccs3)nc3cnc(N4CCOCC4)nc32)c1	0	0	0	0	0[11.4 µM]	-
S=C(S)NCCCn1ccnc1	0[11.4 µM]	0[11.4 µM]	0[11.4 µM]	0[11.4 µM]	0[11.4 µM]	-
CCc1cccc(NC(=O)CS(=O)Cc2nc(-c3ccc(C)cc3)oc2C)c1 (stereo not drawn)	0	0	0	-	0	-
Nc1ccccc1C(=O)Nc1cccc(C(=O)O)c1	0	0	0	0	25µM	-
COc1ccc(NS(=O)(=O)c2cccc3cccnc23)cc1	0	0	0	0	0	2.6
O=C(Nc1ccc2c(c1)OCCO2)NC1CCCCC1	0[11.4 µM]	0[11.4 µM]	0[11.4 µM]	0[11.4 µM]	7.9µM	-
O=C(OCC(=O)N1CCc2ccccc21)c1ccccc1	0	0	0	0	20µM	-
O=C(CSc1nnc(COc2ccccc2)n1Cc1ccco1)c1ccc(F)cc1	0	?	15.8µM	?	0	0
SMILES	Tau fil binding	ALOX15 inhib	HEK293 cAMP ctrl	TSHR agonist	FLuc inh	PK Bst
CCOC(=O)c1sc(N)c(C(=O)Nc2ccc(C)cc2C)c1C	-	?	0	0	-	-
CCn1c(Cn2nnc(-c3ccccc3)n2)nnc1SCc1ccc(Cl)c(Cl)c1	0	?	0	-	0	0
Cc1ccc(-n2nc3ccc(N)cc3n2)cc1	13µM	0	0	0	2µM	-
c1ccc(-c2ccccn2)nc1	0	0	0	0	0	-
CCOC(=O)c1cc(-c2ccncc2)nc2c1c(C)nn2C	0	0	0	0	0	0
O=C(O)CCc1nnc2n(Cc3ccc(F)cc3)c(=O)c3ccccc3n12	0	0	0	0	0	-
